{
  "source": "PubChem BioAssay (NCI)",
  "note": "This is part of a sample that, as a whole, favours compounds with a hit. Of some 83,000 tested, about 20% had one in any assay.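 Negative percent growth values reflect cell death: -40 means 40% of the cells present at the start died, and -100 means all died.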 Calls of active or inactive are those of the source.",
  "data": [
    {"tested_on": "A498 renal", "test": "NCI-60 one-dose screen, 48 h (100 = growth as untreated, 0 = no growth, -100 = all killed)", "conditions": "10 µM unless noted", "experimental": "Growth inhibition of the A498 human tumor cell line is measured as a screen for anti-cancer activity. Cells are grown in 96 well plates and exposed to the test compound for 48 hours. Compounds are tested at a single concentration, which is 10^-5 M for most compounds. The reported endpoint is percent growth (GI% or GIPRCNT), where numbers from 0 - 100% represent growth inhibition, and numbers from -100% - 0 represent cell death. For example, a value of 40 represents 60% growth inhibition. A value of 0 means no net growth occurred over the course of the experiment. A value of -40 indicates 40% of cells at the beginning of the experiment died by the end of the experiment. A value of -100 means all cells are dead at the end of the experiment.\nNCI-60 Human Tumor Cell Lines Screen was performed using the standard one-dose NCI protocol, which is described in more detail at https://dtp.cancer.gov/discovery_development/nci-60/default.htm.\nCompounds with GIPRCNT values below 10 were considered active. Activity score was based on GIPRCNT using the following formula: […]\nScore is 0 for GIPRCNT values of 100 or above, 50 for GIPRCNT values of 0, and 100 for GIPRCNT values of -100.", "values": [
      {"smiles": "Cc1cc(NCC(=O)Nc2ccc(-c3nc4ccccc4s3)cc2)no1", "growth": "89.7% (inactive)"},
      {"smiles": "Cc1cc(Nc2nc(N[C@@H](C)c3ncc(F)cn3)ncc2Cl)n[nH]1", "growth": "-2.39% (active)"},
      {"smiles": "C[C@@H]1COC(Nc2ccc3ncnc(Nc4ccc(OCc5nccs5)c(Cl)c4)c3c2)=N1", "growth": "22.5% (inactive)"},
      {"smiles": "CC(C)[C@@H]1CC[C@@H]2[C@@H]1[C@H](OC(=O)/C=C/c1ccccc1)[C@]1(C(C)C)C[C@@H](OC(=O)CO)[C@@]2(C)O1", "growth": "-51.8% (active)"},
      {"smiles": "C[C@@H](NC(=O)c1ncnc(N)c1Cl)c1ncc(C(=O)Nc2cc(C(F)(F)F)c(Cl)cn2)s1", "growth": "59.6% (inactive)"},
      {"smiles": "COc1ccc(Br)cc1NC(=O)Nc1cccc2c1ccn2Cc1ccnc(N)c1", "growth": "-2.46% (active)"},
      {"smiles": "CNC(=O)c1cc(Oc2ccc3nc(NC(=O)Nc4ccc(Cl)c(C(F)(F)F)c4)sc3c2)ccn1", "growth": "30% (inactive)"},
      {"smiles": "COc1ccc2c(OCc3nnc4ccc(-c5ccccc5)nn34)ccnc2c1", "growth": "89.1% [2.5 µM] (inactive)"},
      {"smiles": "Cn1ncc(Cl)c1-c1cc(C(=O)N[C@H](CN)Cc2ccc(F)c(F)c2)oc1Cl", "growth": "-78.9% (active)"},
      {"smiles": "COC1CCC(N2C(=O)CNc3ncc(-c4ccc(C(C)(C)O)nc4)nc32)CC1", "note": "(stereo not given)", "growth": "-23.8% (active)"},
      {"smiles": "Cn1ncc(Cl)c1-c1cc(C(=O)N[C@H](CN)Cc2cccc(F)c2)sc1Cl", "growth": "-61.2% (active)"},
      {"smiles": "COc1cc(Nc2ncc3c(n2)-c2ccc(Cl)cc2C(c2c(F)cccc2OC)=NC3)ccc1C(=O)O", "growth": "63.2% (inactive)"},
      {"smiles": "CSc1nc2ncncc2[nH]1", "growth": "78.2% (inactive)"},
      {"smiles": "C#Cc1cccc(Nc2ncnc3cc(OCCOC)c(OCCOC)cc23)c1", "growth": "20.2% (inactive)"},
      {"smiles": "CCN1CCN(c2nc(C)cc(N(CCNc3ccnc4cc(Cl)ccc34)Cc3ccc4c(c3)OCO4)n2)CC1", "growth": "53.2% (inactive)"},
      {"smiles": "OCCNC(=S)Nc1ccc(-c2nc(N3C[C@H]4CC[C@@H](C3)O4)c3cccn3n2)cc1", "growth": "-37.5% (active)"},
      {"smiles": "Cn1cnc2c(F)c(Nc3ccc(Br)cc3F)c(C(=O)NOCCO)cc21", "growth": "-28.4% (active)"},
      {"smiles": "COc1cc2ncnc(Nc3cccc(Cl)c3F)c2cc1OC(=O)N1CCN(C)C[C@H]1C", "growth": "82.8% (inactive)"},
      {"smiles": "CN[C@@H]1C[C@H]2O[C@@](C)([C@@H]1OC)n1c3ccccc3c3c4c(c5c6ccccc6n2c5c31)C(=O)N[C@H]4O", "growth": "-97.1% (active)"},
      {"smiles": "Cn1cc(-c2[nH]c3cc(NC(=O)[C@H](N)C4CCCCC4)cc4c3c2C=NNC4=O)cn1", "growth": "-43.7% (active)"},
      {"smiles": "O=C1C=CC2(NN=C(c3ccccc3)N2c2ccc(Cl)cc2)c2cccc(O)c21", "note": "(stereo not given)", "growth": "91.3% (inactive)"},
      {"smiles": "Cc1ccc(C(=O)Nc2ccc(CN3CCN(C)CC3)c(C(F)(F)F)c2)cc1C#Cc1cnc2cccnn12", "growth": "-96.8% (active)"},
      {"smiles": "C=CC[n+]1c(/C=C2\\Sc3ccccc3N2C)sc(-c2ccccc2)c1-c1ccccc1", "growth": "7.29% (active)"},
      {"smiles": "CN1CC[C@H](c2c(O)cc(O)c3c(=O)cc(-c4ccccc4Cl)oc23)[C@H](O)C1", "growth": "-54.2% (active)"},
      {"smiles": "C=CCCCC(=O)CCC(=O)OCC1O[C@@H](O[C@@H]2C(O)[C@@H](OC(C)=O)C(C)O[C@H]2O[C@H](CC=C)CCCCC)C(O)[C@@H](OC(=O)/C(C)=C/C)[C@@H]1OC(=O)/C=C/c1ccccc1", "note": "(stereo not given in full)", "growth": "52.5% (inactive)"},
      {"smiles": "CC(C)c1cc(CNc2nc(Nc3cc(C4CC4)[nH]n3)cc(N3CCN(C)CC3)n2)on1", "growth": "-78.5% (active)"},
      {"smiles": "COc1ccc(-c2cc3c(C)nc(N)nc3n(C3CCC(OCCO)CC3)c2=O)cn1", "note": "(stereo not given)", "growth": "-55.8% (active)"},
      {"smiles": "Cc1c(CN2CCN(C(=O)[C@H](C)O)CC2)sc2c(N3CCOCC3)nc(-c3cnc(N)nc3)nc12", "growth": "-52.9% (active)"},
      {"smiles": "C=CC(=O)N1CCC[C@H](n2c(=O)n(-c3ccc(Oc4ccccc4)cc3)c3c(N)ncnc32)C1", "growth": "81.2% (inactive)"},
      {"smiles": "COC(=O)[C@H](Cc1ccccc1)NC(=O)[C@@H](OC)[C@@H]1Cc2cc3cc(OC4CC(OC5CC(O)C(O)C(C)O5)C(O)C(C)O4)c(C)c(O)c3c(O)c2C(=O)[C@H]1OC1CC(OC2CC(OC3CC(C)(O)C(O)C(C)O3)C(O)C(C)O2)C(O)C(C)O1", "note": "(stereo not given in full)", "growth": "-40.3% (active)"},
      {"smiles": "Cc1nc(Nc2n[nH]c3c2CN(C(=O)N[C@H](CN(C)C)c2ccccc2)C3(C)C)c2sccc2n1", "growth": "-72.9% (active)"},
      {"smiles": "COc1cc2nc(Nc3cccc(Cl)c3)nc(N)c2cc1OC", "growth": "63.5% (inactive)"},
      {"smiles": "CC(=O)CC1CCCC1c1ccc2ccccc2c1", "note": "(stereo not given)", "growth": "97.6% (inactive)"},
      {"smiles": "COC(=O)CNC(=O)[C@@H](OC)[C@@H]1Cc2cc3cc(OC4CC(OC5CC(O)C(O)C(C)O5)C(O)C(C)O4)c(C)c(O)c3c(O)c2C(=O)[C@H]1OC1CC(OC2CC(OC3CC(C)(O)C(O)C(C)O3)C(O)C(C)O2)C(O)C(C)O1", "note": "(stereo not given in full)", "growth": "-74.3% (active)"},
      {"smiles": "CS(=O)(=O)CCNCc1ccc(-c2ccc3ncnc(Nc4ccc(OCc5cccc(F)c5)c(Cl)c4)c3c2)o1", "growth": "7.48% (active)"},
      {"smiles": "O=c1nc2c(-c3nc4ccccc4s3)n[nH]n2c2sc3c(c12)CCCC3", "growth": "103% (inactive)"},
      {"smiles": "CC(C)=CCc1cc2c(cc1O)C1=C(C(=O)C3=C(NCCS3(=O)=O)C1=O)C(C=C(C)C)O2", "note": "(stereo not given)", "growth": "94.9% (inactive)"},
      {"smiles": "CC(C)(O)CC(=O)NCCn1ccc2ncnc(Nc3ccc(Oc4cccc(C(F)(F)F)c4)c(Cl)c3)c21", "growth": "-28.7% (active)"},
      {"smiles": "CCCCCC(=O)OCc1ccc(Cl)c(Cl)c1", "growth": "92.6% (inactive)"},
      {"smiles": "Cc1nc(-c2cn3c(n2)-c2ccc(-c4cnn(C(C)(C)C(N)=O)c4)cc2OCC3)n(C(C)C)n1", "growth": "-31.3% (active)"}
    ]}
  ]
}
